PubChem BioAssay AID1159580 (chemical genetic matrix, 2015)
Screen size: about 5,500 compounds; about 2,000 (36%) were called active. Not shown: some 18% with an inconclusive outcome. Cut-off read from the data, not from the text of the source: active = normalized growth mostly below about 0.91 (no sharp cut-off); inconclusive = no clear call, values can overlap the other calls; inactive = mostly above about 0.92. This is one part of the list.

Assay: chemical genetic growth profiling, strain panel (AID 1159580);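 note: tested at 20 µM; growth read once vehicle control cultures reached saturation at 30 °C; 1 = growth at the plate median or of vehicle wells; lower values mean less growth of the strain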
Conditions: S. cerevisiae deletion strains, growth OD
[1] = locus YAL013W, strain DEP1, stronger effect = lower value
[2] = locus YJR075W, strain HOC1, stronger effect = lower value
[3] = locus YMR307W, strain GAS1, stronger effect = lower value
[4] = locus YNL153C, strain GIM3, stronger effect = lower value
[5] = locus YNL322C, strain KRE1, stronger effect = lower value
[6] = locus YAL040C, strain CLN3, stronger effect = lower value
[7] = locus YCL061C, strain MRC1 (second series), stronger effect = lower value
[8] = locus YDR150W, strain NUM1, stronger effect = lower value
[9] = locus YDR363W, strain ESC2, stronger effect = lower value
[10] = locus YER002W, strain NOP16, stronger effect = lower value
[11] = locus YGR078C, strain PAC10, stronger effect = lower value
[12] = locus YNL175C, strain NOP13, stronger effect = lower value
[13] = locus YNL197C, strain WHI3, stronger effect = lower value
[14] = locus YNL224C, strain SQS1, stronger effect = lower value
[15] = locus YOR083W, strain WHI5 (second series), stronger effect = lower value

Measured: normalized growth

CCC1C2CC3C4N(C)c5ccccc5C45CC(C2C5OC(C)=O)N3C1OC(C)=O (configuration not stated)
inactive: [1] 1.01 | locus YBR021W, strain FUR4, stronger effect = lower value 1.01 | locus YBR229C, strain ROT2, stronger effect = lower value 1 | locus YCL029C, strain bik1, stronger effect = lower value 1.02 | locus YDL035C, strain GPR1, stronger effect = lower value 1.02 | locus YDL074C, strain BRE1, stronger effect = lower value 1.04 | locus YDL101C, strain DUN1, stronger effect = lower value 1.01 | locus YDL134C, strain PPH21, stronger effect = lower value 1.02 | locus YDL185W, strain tfp1, stronger effect = lower value 1.02 | locus YDL192W, strain arf1, stronger effect = lower value 1.01 | locus YDR101C, strain arx1, stronger effect = lower value 1.01 | locus YDR162C, strain NBP2, stronger effect = lower value 1.01 | locus YDR318W, strain mcm21, stronger effect = lower value 1.01 | locus YDR388W, stronger effect = lower value 1.03 | locus YDR502C, strain sam2, stronger effect = lower value 1.02 | locus YEL061C, strain CIN8, stronger effect = lower value 1.01 | locus YER110C, stronger effect = lower value 1.03 | locus YER155C, strain BEM2, stronger effect = lower value 1 | locus YER167W, strain BCK2, stronger effect = lower value 1.02 | locus YGL078C, strain dbp3, stronger effect = lower value 1 | locus YGL086W, strain mad1, stronger effect = lower value 0.997 | locus YGL248W, strain PDE1, stronger effect = lower value 1.01 | locus YGR135W, strain pre9, stronger effect = lower value 1.01 | locus YGR252W, strain gcn5, stronger effect = lower value 1.02 | locus YHR030C, strain SLT2, stronger effect = lower value 1.02 | locus YHR079C, strain IRE1 (second series), stronger effect = lower value 1 | locus YHR094C, strain hxt1, stronger effect = lower value 1.01 | locus YHR129C, strain ARP1, stronger effect = lower value 1.02 | locus YHR200W, strain rpn10, stronger effect = lower value 1.02 | locus YIL066C, strain RNR3, stronger effect = lower value 1.02 | locus YIL073C, strain SPO22, stronger effect = lower value 1.08 | locus YIL125W, strain kgd1, stronger effect = lower value 1.03 | locus YIR030C, strain dcg1, stronger effect = lower value 1.01 | locus YJL095W, strain BCK1, stronger effect = lower value 1.01 | locus YJL134W, strain LCB3, stronger effect = lower value 1.02 | locus YJL168C, strain set2, stronger effect = lower value 1.02 | locus YJL187C, strain SWE1 (second series), stronger effect = lower value 1.01 | locus YJR043C, strain POL32, stronger effect = lower value 1.01 | [2] 1.04 | locus YKL009W, strain mrt4, stronger effect = lower value 1.02 | locus YKL068W, stronger effect = lower value 1 | locus YKL085W, strain MDH1 (second series), stronger effect = lower value 0.995 | locus YKL085W, strain MDH1, stronger effect = lower value 0.995 | locus YKR001C, strain vps1, stronger effect = lower value 1.03 | locus YLR039C, strain RIC1, stronger effect = lower value 1.07 | locus YLR058C, strain SHM2, stronger effect = lower value 1.01 | locus YLR102C, strain apc9, stronger effect = lower value 1.03 | locus YLR262C, strain YPT6, stronger effect = lower value 1.09 | locus YLR268W, strain sec22, stronger effect = lower value 1.02 | locus YLR330W, strain CHS5, stronger effect = lower value 1.02 | locus YLR342W, strain FKS1 (second series), stronger effect = lower value 1.03 | locus YLR371W, strain rom2, stronger effect = lower value 1.01 | locus YLR418C, strain cdc73, stronger effect = lower value 1.04 | locus YML016C, strain PPZ1, stronger effect = lower value 1.01 | locus YML032C, strain rad52, stronger effect = lower value 1.02 | locus YML124C, strain tub3, stronger effect = lower value 1.01 | locus YMR078C, strain ctf18, stronger effect = lower value 0.999 | locus YMR223W, strain ubp8, stronger effect = lower value 1.01 | locus YMR263W, strain SAP30, stronger effect = lower value 1.01 | [3] 0.992 | locus YNL067W, strain RPL9B, stronger effect = lower value 1.02 | locus YNL128W, strain TEP1, stronger effect = lower value 1.01 | [4] 1 | locus YNL233W, strain BNI4, stronger effect = lower value 1.02 | locus YNL250W, strain rad50, stronger effect = lower value 1.01 | locus YNL271C, strain bni1, stronger effect = lower value 1.01 | locus YNL298W, strain CLA4, stronger effect = lower value 1.02 | locus YNL307C, strain MCK1, stronger effect = lower value 1.02 | [5] 1.01 | locus YNR052C, strain pop2, stronger effect = lower value 1.02 | locus YOL006C, strain TOP1, stronger effect = lower value 1.14 | locus YOL012C, strain htz1 0.814 | locus YOL147C, strain pex11, stronger effect = lower value 1.02 | locus YOR061W, strain CKA2, stronger effect = lower value 1.01 | locus YOR069W, strain VPS5, stronger effect = lower value 1.01 | locus YOR136W, strain idh2, stronger effect = lower value 1.02 | locus YOR144C, strain elg1, stronger effect = lower value 1.01 | locus YOR184W, strain ser1, stronger effect = lower value 1.01 | locus YOR316C, strain cot1, stronger effect = lower value 1.02 | locus YPL055C, strain LGE1, stronger effect = lower value 1.04 | locus YPR119W, strain clb2, stronger effect = lower value 1 | locus YPR141C, strain kar3, stronger effect = lower value 1.01 | locus YPR163C, strain tif3, stronger effect = lower value 1.02 | locus YPR167C, strain met16, stronger effect = lower value 1.01 | strain wtn01, stronger effect = lower value 1.04

CO[C@H]1CC=C2CCN3CCC4=C(CC(=O)OC4)[C@]23C1
inactive: [6] 0.99 | [7] 1 | [8] 1.01 | [9] 1.07 | [10] 1.01 | [11] 1.01 | [2] 1.01 | [3] 0.999 | [4] 0.981 | [12] 1.01 | [13] 1.03 | [14] 0.997 | [5] 0.998 | [15] 1.06

Nc1ccn([C@H]2CC[C@@H](CO)O2)c(=O)n1
inactive: [1] 1.01 | [6] 1.01 | [7] 0.988 | [8] 0.994 | [9] 1.01 | [10] 0.987 | [11] 0.989 | [3] 0.993 | [4] 1.04 | [12] 1 | [13] 1 | [14] 0.997 | [15] 1.01
